High-throughput results (PubChem)
This is a sample that favours compounds with a hit; in the whole collection about 3.3% have one here.
Wnt act: activators of Wnt/beta-catenin signaling. Wnt/beta-catenin reporter cell assay, activator, plate reader. activation, % at 9.35 µM. 300,000 compounds, 1.2% hits. AID 743398; in the data active = activation above about 30%, passing the limit was not always enough; inconclusive = no clear call, values can overlap the other calls
GAA850 FXN act: frataxin GAA850 promoter activation | HEK293 lucGAA850 FXN promoter luciferase reporter, 24 h; percent of 10 µM SAHA response | 360,000 compounds, 0.56% hits | activation, % at 6 µM;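 active = activation above the average of all compounds screened plus 3 SD, cutoff fixed separately per campaign, cut at about 7.5% in these data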
C2C12 statin: suppression of simvastatin myotoxicity; C2C12 myotubes + simvastatin, ATP luminescence, 48 h; scaled: DMSO 0, geranylgeraniol control 100; rescue of ATP level, % at 7.49 µM; 330,000 compounds, 0.78% hits; AID 602340;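 active = mean ATP rescue above about 67%, or every replicate alone reaching that limit, limit read from the data, passing the limit was not always enough; inconclusive = no clear call, values can overlap the other calls; inactive = mean under the limit and some replicate under it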;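 also: myotubes were challenged with 10 µM simvastatin during compound exposure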
esBAF inh: SWI/SNF esBAF complex inhibition | mouse ES cells, Bmi1-luciferase knock-in reporter, 24 h; 100% = twice the neutral-well signal | reporter increase, % at 12.5 µM | 350,000 compounds, 2% hits; in the data active = activation above about 40%; inconclusive = no clear call, values can overlap the other calls;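 also: a rise in the Bmi1 reporter signal indicates esBAF inhibition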
MITF act: MITF TRPM1 promoter activation in melanoma cells; SK-MEL-5 TRPM1-promoter luciferase, 24 h; % of positive control, neutral wells = 0; activation, % at 12.5 µM; 300,000 compounds, 0.75% hits; AID 588334;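 active = mean activation of at least 80% with every replicate also reaching 80%; inconclusive = mean reaches 80% but some replicate falls short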
Of the large screens only hits and unclear results are named; the others gave an inactive call.

C[C@@H]1CN([C@@H](C)CO)C(=O)c2cc(NS(=O)(=O)c3cccs3)ccc2O[C@H]1CN(C)C(=O)Nc1ccc(C(F)(F)F)cc1	none (no result: Wnt act, GAA850 FXN act, MITF act)
O=[N+]([O-])c1cc(-c2cnc3ccccc3n2)ccc1Oc1ccc(Br)cc1	esBAF inh 44.2 (no result: Wnt act, MITF act)
COc1ccc(CC(=O)NCC2CCCN(Cc3ccc(OC(F)(F)F)cc3)C2)cc1 (configuration not stated)	none (no result: MITF act)
COc1ccc(/C=C/C2=CC(C)(C)NC(=S)N2)cc1OC	none (no result: C2C12 statin, esBAF inh)
Cc1ccc(NC(=S)NC2CCCC2)cc1C	none (no result: C2C12 statin, esBAF inh)
CN(C)c1ccc(/C=N/Nc2nc3ccccc3o2)cc1	none
Cc1ccc(S(=O)(=O)Cn2nnnc2C(C(C)C)N2CCSCC2)cc1 (configuration not stated)	none
O=C(C[C@H]1C=C[C@@H](NC(=O)Nc2ccc(F)cc2)[C@H](CO)O1)NCc1cccc(F)c1	none (no result: Wnt act, GAA850 FXN act, MITF act)
O=C(Nc1ccccc1C(F)(F)F)c1cc(-c2cccc(O)c2)on1	none (no result: Wnt act)
COc1cccc(-n2cc(-c3ccc(F)cc3)[nH]c2=S)c1	esBAF inh 55
NS(=O)(=O)OCC(Cc1ccccc1)N1C(=O)c2ccccc2C1=O (configuration not stated)	C2C12 statin 111
N#Cc1ccc(-c2ccc3c(c2)[C@@H]2[C@@H](CCN2Cc2ccc4c(c2)OCO4)[C@@H](CO)N3)cc1	none (no result: Wnt act, GAA850 FXN act, MITF act)
CCOC(=O)C1=C(CP(=O)(c2ccccc2)c2ccccc2)NC(=O)NC1c1ccc(OC)cc1 (configuration not stated)	Wnt act 83.8 (no result: C2C12 statin, esBAF inh)
O=C(C[C@@H]1CC[C@@H]2[C@H](COC[C@H](O)CN2Cc2cc(F)ccc2F)O1)NCc1ccc(Cl)cc1	none (no result: Wnt act, GAA850 FXN act, MITF act)
c1ccc2c(c1)NC1(CCCCCC1)n1c-2nc2ccccc21	esBAF inh 46 (no result: Wnt act, MITF act)
CCOc1ccccc1NC(=O)Cn1cnc2c(cnn2-c2ccc(C)c(C)c2)c1=O	C2C12 statin 132 (no result: Wnt act)
COc1cccc(C=Cc2nccc3ccccc23)c1OC	Wnt act 59 (no result: MITF act)
O=C(C[C@H]1C=C[C@@H](NC(=O)Cc2ccccn2)[C@@H](CO)O1)NCCCN1CCOCC1	none (no result: Wnt act, GAA850 FXN act, MITF act)
COc1ccc(CCNC(=O)COC(=O)/C=C/c2ccc3c(c2)OCO3)cc1	esBAF inh 47.0
O=C(c1cnn(-c2cccc(F)c2)c1)c1ccccc1O	Wnt act 37 (no result: C2C12 statin, esBAF inh)
Cc1ccc(C)c(NC(=O)C2CC3c4ccccc4C2c2ccccc23)c1 (configuration not stated)	C2C12 statin 130 (no result: Wnt act)
CCCCN1C(=O)C(CC(=O)NCC)SC1=Nc1ccccc1 (configuration not stated)	C2C12 statin 159
CN(C)C(=O)[C@@H]1[C@@H](CO)[C@@H]2Cn3c(ccc(-c4cncnc4)c3=O)[C@H]1N2C(=O)NC1CCCC1	none (no result: Wnt act, GAA850 FXN act, MITF act)
O=C(O)CCC(C(=O)O)n1c(O)c(C2=c3ccccc3=NC2=O)sc1=S (configuration not stated)	C2C12 statin 111.7 (no result: Wnt act)
CC(C)CC#Cc1cnc2c(c1)C(=O)N([C@H](C)CO)C[C@H](C)[C@H](CN(C)Cc1ccccc1C(=O)O)O2	none (no result: Wnt act, GAA850 FXN act, MITF act)
CCCC(=O)N1CCN(c2nc3ccc(Cl)cc3s2)CC1	esBAF inh 52.0
CCC(=O)N(C)C[C@@H]1Oc2cc(C#CC3CC3)ccc2S(=O)(=O)N([C@@H](C)CO)C[C@@H]1C	none (no result: Wnt act, GAA850 FXN act, MITF act)
O=C(CCNC(=O)c1ccccc1Cl)Nc1nc(-c2ccccc2Cl)cs1	esBAF inh 55
CCOc1ccc(N2C(=O)C(Cl)=C(Nc3ccccc3O)C2=O)cc1	esBAF inh 40.8 (no result: Wnt act)
CCCCSc1nc2c(cnn2-c2ccccc2)c(=O)n1N	none (no result: C2C12 statin, esBAF inh)
CCOC(=O)C1CCCN(C(=O)CCc2nnc(-c3ccc(C(C)=O)s3)o2)C1 (configuration not stated)	Wnt act 41.1, esBAF inh 70.9
CCNC(=O)C[C@H]1CC[C@H]2[C@@H](COc3ccc(NC(=O)Nc4ccc(F)cc4)cc3C(=O)N2C)O1	none (no result: Wnt act, GAA850 FXN act, MITF act)
Cc1noc(C)c1S(=O)(=O)Nc1ccc2c(c1)CC(=O)N([C@H](C)CO)C[C@H](C)[C@H](CN(C)Cc1ccc(Cl)c(Cl)c1)O2	none (no result: Wnt act, GAA850 FXN act, MITF act)
CS(=O)(=O)N1N=C(c2ccc(Br)cc2)CC1c1ccc2c(c1)OCO2 (configuration not stated)	GAA850 FXN act 11.7, esBAF inh 53.9, MITF act inconclusive (no result: Wnt act)
Cc1ccc(-c2noc(-c3ccccc3C(=O)N3CCN(C)CC3)n2)cc1	esBAF inh 63.7 (no result: C2C12 statin, MITF act)
Cc1ccc(-c2nnc(CCC(=O)N(C)Cc3nccs3)o2)s1	esBAF inh 44
O=C(O)c1ccc(Nc2nc3c(s2)CCCC3)cc1	none (no result: C2C12 statin, esBAF inh)
C=CCOn1c(=O)c(-c2ccccc2)[n+]([O-])c2ccccc21	none
Cc1ccc(S(=O)(=O)N(C)C[C@H]2OCCCC[C@H](C)Oc3ccc(NC(=O)CCC(F)(F)F)cc3C(=O)N([C@@H](C)CO)C[C@H]2C)cc1	none (no result: Wnt act, GAA850 FXN act, C2C12 statin, MITF act)
O=C(Cc1ccncc1)NCC[C@H]1CC[C@@H](NC(=O)C2CCCCC2)[C@@H](CO)O1	none (no result: Wnt act, GAA850 FXN act, MITF act)
O=C(C[C@@H]1CC[C@H](NC(=O)c2ccncc2)[C@@H](CO)O1)NCC1CCCCC1	none (no result: Wnt act, GAA850 FXN act, MITF act)
Cc1cc(C)cc(N(C(=O)c2nsc(Cl)c2Cl)C(C(=O)NC2CCCC2)c2ccc(O)cc2)c1 (configuration not stated)	none (no result: C2C12 statin, esBAF inh)
CCc1nnc(NC(=O)CSc2nnc(-c3ccc(NS(=O)(=O)c4ccccc4)cc3)o2)s1	C2C12 statin 108
COCC(=O)N1C[C@H](C)[C@H](OC)CN(C)C(=O)c2ccc(NC(=O)c3ccc(OC)cc3)cc2OC[C@@H]1C	none (no result: Wnt act, GAA850 FXN act, MITF act)
CCCC(=O)N1CCC1(C)C(=O)Nc1ccccc1-c1ccccc1 (configuration not stated)	none (no result: MITF act)
O=C(Nc1ccc(N2CCOCC2)c(Cl)c1)c1ccc(Cl)cc1	esBAF inh 45
S=C(NCc1ccccn1)Nc1ccc(Cl)cc1Cl	esBAF inh 49.4 (no result: Wnt act)
COc1ccc(-c2ccc3nccn3c2)cc1	esBAF inh 45 (no result: MITF act)
O=C(CSc1nnc(-c2ccccn2)o1)Nc1ccccc1F	Wnt act 37
COc1cccc(OCCCCCCN2CCOCC2)c1	C2C12 statin 111.7 (no result: Wnt act)
CC(=O)c1ccc(OCc2cc(C(=O)NC(C)CCn3cccn3)no2)cc1 (configuration not stated)	esBAF inh 71
CCN(CC(=O)Nc1ccc2c(c1)OCCO2)C(=O)c1ccc(C(F)(F)F)cc1	MITF act 107 (no result: esBAF inh)
Cc1ccc(Cn2ncc(Cl)c(Cl)c2=O)cc1	none (no result: Wnt act, C2C12 statin, esBAF inh)
FC(F)(F)c1nc2ccccc2n2c(-c3c(Cl)cccc3Cl)nnc12	none (no result: Wnt act)
O=C(CNC(=O)c1cc2ccccc2o1)NCc1cccs1	none (no result: Wnt act)
C[C@@H]1CN([C@@H](C)CO)C(=O)c2cc(C#Cc3ccccc3)cnc2O[C@@H]1CN(C)C(=O)C1CC1	none (no result: Wnt act, GAA850 FXN act, MITF act)
O=C(N/N=C/c1ccc(Cl)c([N+](=O)[O-])c1)c1ccc2c(c1)OCCO2	none
Clc1ccsc1-c1ccc2ccccc2n1	Wnt act 39, esBAF inh 49
O=S(=O)(Cc1cc(-c2ccc(Cl)cc2)no1)c1ccccc1	esBAF inh 51.0, MITF act inconclusive
CCC(C)(C)C1CCc2[nH]nc(C(=O)NC3CCCCC3)c2C1 (configuration not stated)	esBAF inh 58
CS(=O)(=O)Nc1ccc2c(c1)[C@@H]1C[C@@H](CC(=O)NCc3ccc(Oc4ccccc4)cc3)O[C@@H](CO)[C@@H]1O2	none (no result: Wnt act, GAA850 FXN act, MITF act)
C=CCn1c(O)c(N=Nc2ccccc2[N+](=O)[O-])c2ccccc21	esBAF inh 58 (no result: MITF act)
